Reference: the supplement of paper PMC11732987, “Enantioselective OTUD7B fragment discovery through chemoproteomics screening and high-throughput optimisation” (Communications Chemistry, 2025)

Legend:
Test in all cases: log2 ratio of Biotin-Ahx-Ub-VS probe labelling (fragment/DMSO); higher = less target engagement (more negative = stronger competition), active = hit call of the paper (q ≤ 0.05, log2 ratio ≤ -1)
Conditions in all cases: compound concentration: 200 uM; treatment time: 3 h
OTUD6B = target: T1, OTUD6B (UniProt Q8N6M0)
T1 sequence (whole entry): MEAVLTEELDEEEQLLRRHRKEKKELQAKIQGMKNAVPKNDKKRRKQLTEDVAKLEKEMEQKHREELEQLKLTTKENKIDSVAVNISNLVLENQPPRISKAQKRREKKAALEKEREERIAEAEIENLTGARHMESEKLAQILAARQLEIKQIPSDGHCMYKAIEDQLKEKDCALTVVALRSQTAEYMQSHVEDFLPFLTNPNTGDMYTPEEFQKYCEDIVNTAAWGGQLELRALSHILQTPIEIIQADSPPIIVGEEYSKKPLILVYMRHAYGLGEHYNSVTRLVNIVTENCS
Procedure, shortened: (§1)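 HEK293T lysate (495 µg per sample, in Tris/CHAPS/IGEPAL buffer with protease inhibitors) was exposed in triplicate for 3 h to fragment at 200 µM or to vehicle, then to Biotin-Ahx-Ub-VS at 0.5 µM final for 1 h. Labelled DUBs were enriched on NeutrAvidin, digested with LysC and trypsin, and analysed by diaPASEF LC-MS/MS. Spectronaut label-free quantities were normalised to the global median, and values are average log2 ratios of fragment over vehicle from an unpaired t-test. Only proteins with ≥2 unique peptides were used.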

OTUD7B = target: T2, OTUD7B (UniProt Q6GQQ9)
T2 sequence (whole entry): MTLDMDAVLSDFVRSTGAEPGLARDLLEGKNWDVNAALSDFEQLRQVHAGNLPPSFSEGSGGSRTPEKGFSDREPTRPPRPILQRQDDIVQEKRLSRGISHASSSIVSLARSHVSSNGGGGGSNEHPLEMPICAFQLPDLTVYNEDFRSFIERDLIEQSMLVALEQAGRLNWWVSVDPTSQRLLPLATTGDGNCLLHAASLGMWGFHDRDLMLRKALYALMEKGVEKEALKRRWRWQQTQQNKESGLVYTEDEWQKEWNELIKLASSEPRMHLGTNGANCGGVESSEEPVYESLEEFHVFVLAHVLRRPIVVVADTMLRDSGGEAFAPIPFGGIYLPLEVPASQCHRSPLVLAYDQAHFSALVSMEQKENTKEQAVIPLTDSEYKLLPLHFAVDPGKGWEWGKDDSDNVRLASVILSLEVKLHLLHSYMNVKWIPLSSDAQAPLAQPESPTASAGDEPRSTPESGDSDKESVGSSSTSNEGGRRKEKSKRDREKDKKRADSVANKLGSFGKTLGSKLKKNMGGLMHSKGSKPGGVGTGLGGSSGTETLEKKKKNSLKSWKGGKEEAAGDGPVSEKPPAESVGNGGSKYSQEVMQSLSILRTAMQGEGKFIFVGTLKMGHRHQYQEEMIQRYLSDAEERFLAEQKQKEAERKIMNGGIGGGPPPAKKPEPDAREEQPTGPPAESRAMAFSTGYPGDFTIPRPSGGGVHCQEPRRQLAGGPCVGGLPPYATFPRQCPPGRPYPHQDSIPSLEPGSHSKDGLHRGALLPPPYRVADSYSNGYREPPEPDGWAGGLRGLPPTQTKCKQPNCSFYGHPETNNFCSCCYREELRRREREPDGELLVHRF
Procedure, shortened: as §1

PRPF8 = PRPF8 (UniProt Q6P2Q9)
Procedure, shortened: as §1

PSMD7 = target: T3, PSMD7 (UniProt P51665)
T3 sequence (whole entry): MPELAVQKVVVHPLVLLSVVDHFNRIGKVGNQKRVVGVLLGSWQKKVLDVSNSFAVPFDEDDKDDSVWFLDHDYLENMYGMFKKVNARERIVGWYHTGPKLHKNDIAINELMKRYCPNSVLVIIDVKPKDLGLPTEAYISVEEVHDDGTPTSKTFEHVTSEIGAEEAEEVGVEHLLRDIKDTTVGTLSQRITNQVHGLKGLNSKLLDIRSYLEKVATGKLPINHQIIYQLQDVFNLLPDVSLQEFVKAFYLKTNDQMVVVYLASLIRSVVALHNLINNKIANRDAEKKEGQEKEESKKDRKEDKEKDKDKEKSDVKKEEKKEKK
Procedure, shortened: as §1

UCHL1 = UCHL1 (UniProt P09936)
Chain of UCHL1 (P09936 whole entry, looked up): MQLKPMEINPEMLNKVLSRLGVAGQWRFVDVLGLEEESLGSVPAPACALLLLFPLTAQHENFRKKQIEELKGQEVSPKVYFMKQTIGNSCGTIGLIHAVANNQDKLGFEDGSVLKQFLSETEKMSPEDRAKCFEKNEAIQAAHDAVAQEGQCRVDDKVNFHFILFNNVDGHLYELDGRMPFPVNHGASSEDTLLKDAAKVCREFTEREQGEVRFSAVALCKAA
Procedure, shortened: as §1

UCHL3 = target: T4, UCHL3 (UniProt P15374)
T4 sequence (whole entry): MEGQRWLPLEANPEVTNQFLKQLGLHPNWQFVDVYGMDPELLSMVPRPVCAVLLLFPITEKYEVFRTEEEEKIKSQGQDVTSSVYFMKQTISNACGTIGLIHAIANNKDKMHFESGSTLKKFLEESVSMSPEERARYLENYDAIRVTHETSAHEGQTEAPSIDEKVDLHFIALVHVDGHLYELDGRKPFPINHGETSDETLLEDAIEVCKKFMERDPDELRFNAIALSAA
Procedure, shortened: as §1

UCHL5 = target: T5, UCHL5 (UniProt Q9Y5K5)
T5 sequence (whole entry): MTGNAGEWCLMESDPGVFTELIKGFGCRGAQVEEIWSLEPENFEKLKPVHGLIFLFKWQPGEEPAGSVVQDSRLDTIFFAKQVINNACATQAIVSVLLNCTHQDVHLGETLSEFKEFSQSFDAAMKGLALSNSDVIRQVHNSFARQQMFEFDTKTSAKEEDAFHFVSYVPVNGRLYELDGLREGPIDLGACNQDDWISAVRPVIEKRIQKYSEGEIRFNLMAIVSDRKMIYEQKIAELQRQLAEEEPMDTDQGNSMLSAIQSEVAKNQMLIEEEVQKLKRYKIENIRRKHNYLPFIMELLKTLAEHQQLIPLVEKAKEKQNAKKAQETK
Procedure, shortened: as §1

USP10 = USP10 (UniProt Q14694)
Chain of USP10 (Q14694 whole entry): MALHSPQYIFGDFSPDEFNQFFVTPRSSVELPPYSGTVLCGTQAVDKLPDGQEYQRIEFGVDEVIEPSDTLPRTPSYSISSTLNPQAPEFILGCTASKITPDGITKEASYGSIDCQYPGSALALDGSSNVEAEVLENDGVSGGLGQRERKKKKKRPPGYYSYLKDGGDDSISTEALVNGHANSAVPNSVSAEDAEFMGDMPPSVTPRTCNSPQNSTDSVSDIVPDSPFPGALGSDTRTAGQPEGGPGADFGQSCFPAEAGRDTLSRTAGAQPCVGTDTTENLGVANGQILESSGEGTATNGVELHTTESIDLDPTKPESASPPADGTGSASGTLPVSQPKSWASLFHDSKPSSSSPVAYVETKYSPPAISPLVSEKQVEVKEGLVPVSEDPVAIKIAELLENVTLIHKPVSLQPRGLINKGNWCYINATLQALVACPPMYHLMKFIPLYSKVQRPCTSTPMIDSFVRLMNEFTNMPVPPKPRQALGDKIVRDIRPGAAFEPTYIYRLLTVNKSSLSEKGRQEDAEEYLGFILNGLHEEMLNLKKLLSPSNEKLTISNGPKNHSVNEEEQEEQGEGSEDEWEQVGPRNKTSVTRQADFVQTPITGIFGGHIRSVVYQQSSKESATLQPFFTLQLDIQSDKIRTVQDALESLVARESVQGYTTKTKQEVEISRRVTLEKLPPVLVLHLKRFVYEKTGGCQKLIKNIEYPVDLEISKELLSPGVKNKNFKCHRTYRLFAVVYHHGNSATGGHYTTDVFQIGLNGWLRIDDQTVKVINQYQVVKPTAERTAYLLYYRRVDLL
Procedure, shortened: as §1

USP15 = target: T6, USP15 (UniProt Q9Y4E8)
T6 sequence (whole entry): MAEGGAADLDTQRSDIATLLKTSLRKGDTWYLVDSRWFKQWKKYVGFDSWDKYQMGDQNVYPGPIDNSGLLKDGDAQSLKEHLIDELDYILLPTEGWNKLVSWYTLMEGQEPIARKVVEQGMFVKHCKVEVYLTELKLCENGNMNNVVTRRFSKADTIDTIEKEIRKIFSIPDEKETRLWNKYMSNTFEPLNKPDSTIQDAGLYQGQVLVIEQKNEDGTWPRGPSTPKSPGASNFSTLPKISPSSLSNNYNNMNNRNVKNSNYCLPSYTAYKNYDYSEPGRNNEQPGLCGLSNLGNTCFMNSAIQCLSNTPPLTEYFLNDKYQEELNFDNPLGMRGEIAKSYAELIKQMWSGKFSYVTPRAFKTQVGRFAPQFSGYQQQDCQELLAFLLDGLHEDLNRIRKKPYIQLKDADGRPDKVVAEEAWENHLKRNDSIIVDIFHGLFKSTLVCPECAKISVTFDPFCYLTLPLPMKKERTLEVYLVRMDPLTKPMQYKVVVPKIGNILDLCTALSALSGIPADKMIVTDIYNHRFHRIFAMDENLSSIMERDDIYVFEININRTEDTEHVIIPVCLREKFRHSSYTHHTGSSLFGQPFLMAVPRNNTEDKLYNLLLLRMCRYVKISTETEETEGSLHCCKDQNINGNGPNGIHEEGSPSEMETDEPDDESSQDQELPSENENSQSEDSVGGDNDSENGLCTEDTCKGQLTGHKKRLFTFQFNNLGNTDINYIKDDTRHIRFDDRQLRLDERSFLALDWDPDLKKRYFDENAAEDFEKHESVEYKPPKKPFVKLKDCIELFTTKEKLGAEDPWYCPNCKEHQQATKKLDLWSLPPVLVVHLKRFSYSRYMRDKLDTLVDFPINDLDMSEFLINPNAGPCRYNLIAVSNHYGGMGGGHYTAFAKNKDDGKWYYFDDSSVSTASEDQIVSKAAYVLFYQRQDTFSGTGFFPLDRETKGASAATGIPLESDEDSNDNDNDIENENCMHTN
Procedure, shortened: as §1

USP16 = USP16 (UniProt Q9Y5T5)
Chain of USP16 (Q9Y5T5 whole entry, looked up): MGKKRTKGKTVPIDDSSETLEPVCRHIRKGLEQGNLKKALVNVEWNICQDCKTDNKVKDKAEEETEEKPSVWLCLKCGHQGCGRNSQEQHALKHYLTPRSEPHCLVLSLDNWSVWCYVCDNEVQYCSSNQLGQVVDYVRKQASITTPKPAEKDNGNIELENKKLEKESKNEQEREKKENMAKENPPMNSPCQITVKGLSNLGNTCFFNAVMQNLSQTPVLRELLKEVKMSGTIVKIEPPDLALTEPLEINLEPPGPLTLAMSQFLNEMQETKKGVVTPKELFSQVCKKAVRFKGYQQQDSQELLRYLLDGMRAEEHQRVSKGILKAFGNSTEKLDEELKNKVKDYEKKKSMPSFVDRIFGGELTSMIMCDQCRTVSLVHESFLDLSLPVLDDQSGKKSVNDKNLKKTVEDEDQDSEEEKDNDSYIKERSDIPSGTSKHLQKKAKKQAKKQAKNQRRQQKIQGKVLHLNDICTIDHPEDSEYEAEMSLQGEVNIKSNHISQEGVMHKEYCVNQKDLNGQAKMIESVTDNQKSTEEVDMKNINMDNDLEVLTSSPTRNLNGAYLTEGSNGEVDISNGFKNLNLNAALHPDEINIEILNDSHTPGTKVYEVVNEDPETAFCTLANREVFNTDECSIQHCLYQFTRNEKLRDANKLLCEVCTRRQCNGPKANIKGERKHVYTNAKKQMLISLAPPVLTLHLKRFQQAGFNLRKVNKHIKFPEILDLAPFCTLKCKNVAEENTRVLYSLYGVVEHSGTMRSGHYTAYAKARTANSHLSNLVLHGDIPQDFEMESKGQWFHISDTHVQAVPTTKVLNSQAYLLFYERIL
Procedure, shortened: as §1

Measured: log2 ratio of Biotin-Ahx-Ub-VS probe labelling

C/C(=C\CNC(=O)CCl)c1cnn(C)c1.Cl
inactive: OTUD6B -0.0447 | OTUD7B -0.863 | PRPF8 0.0944 | PSMD7 0.0605 | UCHL3 0.15 | UCHL5 -0.0212 | USP10 -0.19 | USP15 -0.476 | USP16 -0.58
active: UCHL1 -1.27
